Experimental data published in the supplement of paper PMC3484114.
± gives the standard deviation.

What follows are compounds tested on OVCAR-3-derived ovarian cancer stem-like cells (spheroids) (assay: cell growth relative to untreated control; higher = more growth (less inhibition)). Conditions: 2.29 µM; 96 h.
Procedure, shortened: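 Stem-like cells derived from OVCAR-3 spheroids were dissociated with trypsin and seeded at 50,000 cells/mL in stem cell medium in ultra-low attachment 96-well plates, then preincubated for 24 h. Each compound was added at 2.29 uM to 4 replicate wells and left for 96 h at 37°C, 5% CO2. Viability came from TOX8 resazurin fluorescence (ex 560/em 590 nm) read after 4 h. Percent growth was expressed relative to untreated wells, after blank subtraction and removal of outliers by the Grubbs test.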

SMILES	cell growth
CN1CCCC2C(c3ccccc3)C(C3=NCCCC3)C(c3ccccc3)CC21 (centres undefined)	110 ± 27%
CC[C@H](C)C(=O)O[C@H]1CCC=C2C=C[C@H](C)[C@H](CC[C@@H]3C[C@@H](O)CC(=O)O3)[C@H]21	135 ± 25%
CN(C)c1ccc(/C=C2\CCc3ccccc3C2=O)cc1Br	91.4 ± 12%
CC(C)C1=C(O)C2=C(C(=O)C1=O)C1(C)CCCC(C)(C)C1CC2O (centres undefined)	134 ± 36%
C=C1C(=O)C2=CC1CCC(=O)C1(C)CCC(OC(C)=O)C(C)(C)C1CC2O (centres undefined)	30.4 ± 11%
O=C(CC1(O)C(=O)Nc2c(Cl)cc(Cl)cc21)c1cccc2ccccc12 (centres undefined)	90.9 ± 16%
CSc1ccc(NC(=O)CCl)cc1	80.8 ± 14%
NCCSSCc1ccccc1CSSCCN	109 ± 25%
CO[C@H]1C[C@@H]2CC[C@@H](C)[C@@](O)(O2)C(=O)C(=O)N2CCCC[C@H]2C(=O)O[C@H]([C@H](C)C[C@@H]2CC[C@@H](O)[C@H](OC)C2)CC(=O)[C@H](C)/C=C(\C)[C@@H](O)[C@@H](OC)C(=O)[C@H](C)C[C@H](C)/C=C/C=C/C=C/1C	97 ± 21%
CC(C)(C)NCCC(O)c1cc(C(F)(F)F)nc2c(C(F)(F)F)cccc12 (centres undefined)	108 ± 23%
CN(C)CCCCN1CCc2c(n(C)c3ccccc23)C1=O	101 ± 13%
O=C1C(C(O)(C(F)(F)F)C(F)(F)F)CCC1C(O)(C(F)(F)F)C(F)(F)F (centres undefined)	104 ± 18%
Cc1ccc(N=N/C(=N\NC(=O)c2ccc(C)cc2)c2ccc(N(CCC#N)CCC#N)cc2C)cc1	74.4 ± 26%
COc1cc2cc3c4cc(OC)c(OC)cc4cc[n+]3c(C)c2cc1OC.O=C(O)CS(=O)(=O)[O-]	53.7 ± 9.7%
